Assay results as given in PubChem BioAssay (NCATS).
Results filed as inconclusive are left out. Activity calls are given as the source filed them. Unless noted, calls follow the shape of the dose curve; as a rule, active = well fitted curve in the direction sought with a large enough effect; inconclusive = small, poorly fitted or top-dose-only effect, or another doubt; inactive = no such curve, though single readings can be large; an effect the other way counts as inactive or inconclusive.

Assays:
[1] = Cell Viability - BJ (AID 421; calls by dose curve;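 also: potency is read from the fitted curve at half-maximal effect; cells exposed to compound for 40 hours at 37 °C before readout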); conditions: BJ fibroblast viability, qHTS
Summary of the method: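 Quantitative HTS: ATP depletion in BJ cells after 40 hr compound exposure in complete culture medium, detected with CellTiter-Glo; AC50 from standard Hill fits.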

[2] = Cell Viability - HepG2 (AID 433; calls by dose curve;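 also: potency is read from the fitted curve at half-maximal effect; potency for ATP loss meaning cytotoxicity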); conditions: qHTS
Summary of the method: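 HepG2 hepatocellular carcinoma cells (1500/well) were treated with compounds for 40 h at 37 °C in complete medium; intracellular ATP was read by CellTiter-Glo luminescence. Data were normalized to DMSO and 100 uM tamoxifen, and AC50 came from Hill fits.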

[3] = Cell Viability - N2a (AID 540); conditions: N2a mouse neuroblastoma cell viability; activity change, negative = cytotoxicity: at 92.2 µM (top of the series); also: nearly all actives have a fitted effect of over 45% in size; also: potency is read from the fitted curve at half-maximal effect;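 as to activity change, negative = cytotoxicity: plate controls were DMSO alone for no effect and tamoxifen control for full effect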
Summary of the method: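 Mouse neuroblastoma N2a cells, 1500/well, exposed to compounds 40 h at 37 °C in complete medium. Viability measured as cellular ATP by CellTiter-Glo luminescence; AC50 from Hill fits of concentration-response.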

[4] = Cellular Toxicity (caspase-3) Jurkat (AID 655); conditions: Jurkat caspase-3 activation, luminescence; caspase-3 activation: at 92.2 µM (top of the series), DMSO = 0%, tamoxifen = 100%;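 also: cells exposed to compound for 16 h at 37 °C before reading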
Summary of the method: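 Jurkat cells (5000/well) in complete medium were treated with compounds for 16 hr at 37 °C, then Caspase-Glo 3/7 luminescence was read after 20 min at room temperature. Data normalized to DMSO (basal) and 100 uM tamoxifen (100%); AC50 from Hill fit.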

[5] = Cellular Toxicity (caspase-3) HUV-EC-C (AID 656); conditions: HUV-EC-C cells, caspase-3 activation (apoptosis), vehicle = 0, 100 µM tamoxifen = 100%; series mostly up to 92.2 µM
Summary of the method: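 HUV-EC-C endothelial cells, 1000/well, were pre-incubated 5 hr at 37°C, then exposed to compounds for 16 hr at 37°C. Caspase-Glo 3/7 luminescence was read after 20 min at room temperature. AC50 came from Hill fits, normalized to DMSO and 100 uM tamoxifen.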

[6] = Cellular Toxicity (caspase-3) NIH 3T3 (AID 666); conditions: NIH 3T3 caspase-3 activation, apoptosis/toxicity; series mostly up to 92.2 µM;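 also: caspase signal read after 16 h compound exposure; 0% = DMSO basal and 100% = 100 µM tamoxifen stimulation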
Summary of the method: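 Mouse NIH 3T3 fibroblasts (1000/well) treated 16 h at 37 C; caspase-3/7 activity measured by Caspase-Glo 3/7 luminescence after 20 min. Normalized to DMSO and 100 uM tamoxifen; AC50 from Hill fits.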

[7] = target: Cytochrome P450 3A4 (Homo sapiens) (UniProt P08684); experiment: qHTS Assay for Inhibitors and Substrates of Cytochrome P450 3A4 (AID 884); conditions: recombinant CYP3A4, Luciferin-PPXE luminescence; series mostly up to 57.1 µM; also: nearly all actives have a fitted effect of over 50% in size; also: potency is read from the fitted curve at half-maximal effect
Summary of the method: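 20 nM human CYP3A4 with 25 uM Luciferin-PPXE (at KM) in 200 mM KPO4, preincubated 10 min with compound; NADPH regeneration started a 60 min RT reaction. Luciferin detected by luminescence, normalized to 57 uM ketoconazole as full inhibition.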

[8] = MultiTox-Fluor Cytotoxicity Assay - LYMP1-001 - Dead Cells (AID 946); conditions: LYMP1-001 lymphoblastoid cells, dead-cell protease fluorescence; series mostly up to 92.2 µM;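 also: 0% = DMSO and 100% = tetraoctylammonium bromide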
Summary of the method: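 In this qHTS, 15 uM tetraoctylammonium bromide defined 100% and DMSO defined basal activity. Lymphoblastoid cells (LYMP1-001, 2500 per well) received compound for 16 hr at 37 C before a fluorogenic dead-cell substrate readout at 485/520 nm.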

[9] = MultiTox-Fluor Cytotoxicity Assay - LYMP1-002 - Live Cells (AID 955); conditions: LYMP1-002 lymphoblastoid live-cell protease fluorescence viability; series mostly up to 46.1 µM; also: % is scaled to controls: 0 for no effect and ±100 for the full control effect
Summary of the method: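 Human lymphoblastoid LYMP1-002 cells, 2500/well, treated 16 h at 37 C in complete medium. Live-cell protease activity via GF-AFC fluorescence (Ex/Em 405/510) after 60 min reagent incubation; AC50 from Hill fits.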

[10] = Cell Viability - LYMP2-009 (AID 968); conditions: LYMP2-009 lymphoblastoid cell viability; series mostly up to 92.2 µM;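 also: 0% = DMSO alone and the full-kill end = tetraoctylammonium bromide at 92 µM; nearly all actives have a fitted effect of over 55% in size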
[11] = Cell Viability - LYMP2-011 (AID 969); conditions: LYMP2-011 lymphoblastoid cells viability; series mostly up to 92.2 µM;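 also: 0% = DMSO only and full inhibition = 92 µM tetraoctylammonium bromide; nearly all actives have a fitted effect of over 60% in size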
Summary of the method: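 2500 cells/well in complete medium, compound-treated 24 h at 37 C. Viability read as intracellular ATP by CellTiter-Glo luminescence after 30 min at room temperature. AC50 from Hill fits of qHTS concentration-response data.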

[12] = Cell Viability - LYMP2-017 (AID 972); conditions: LYMP2-017 lymphoblastoid cell viability; series mostly up to 92.2 µM; also: % is scaled to controls: 0 for no effect and ±100 for the full control effect; nearly all actives have a fitted effect of over 55% in size
Summary of the method: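 LYMP2-017 human lymphoblastoid cells (2500/well) settled 5 hr at 37 C, then exposed to compound 24 hr at 37 C in complete medium. Viability taken as intracellular ATP by CellTiter-Glo luminescence after 30 min at RT; AC50 from Hill fits.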

[13] = Cell Viability - LYMP2-021 (AID 974); conditions: LYMP2-021 lymphoblastoid cells viability; series mostly up to 92.2 µM;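 also: compound exposure lasts 24 hours at 37 °C; % is scaled to controls: 0 for no effect and ±100 for the full control effect; nearly all actives have a fitted effect of over 55% in size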
Summary of the method: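 Human lymphoblastoid LYMP2-021 cells, 2500/well in complete medium, treated 24 hours at 37 C. Intracellular ATP by CellTiter-Glo luminescence (30 min, RT); AC50 from Hill fits of concentration-response.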

[14] = Cell Viability - LYMP2-016 (AID 984); conditions: LYMP2-016 lymphoblastoid cell viability, qHTS; series mostly up to 92.2 µM; also: % is scaled to controls: 0 for no effect and ±100 for the full control effect; nearly all actives have a fitted effect of over 55% in size
Summary of the method: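 Human lymphoblastoid cells (LYMP2-016), 2500/well in complete medium, preincubated 5 hr at 37 C, then compound-treated 24 hr at 37 C. Intracellular ATP read by CellTiter-Glo luminescence after 30 min at room temperature; AC50 from Hill-equation concentration-response fits.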

[15] = Cell Viability - LYMP2-026 (AID 989); conditions: LYMP2-026 lymphoblastoid cell viability, qHTS; series mostly up to 92.2 µM; also: % is scaled to controls: 0 for no effect and ±100 for the full control effect; nearly all actives have a fitted effect of over 50% in size
Summary of the method: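 Human lymphoblastoid LYMP2-026 cells, 2500/well, exposed to compound 24 h at 37 C in complete medium. Viability as intracellular ATP by CellTiter-Glo luminescence; AC50 from Hill fits of qHTS concentration-response.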

[16] = target: Vitamin D3 receptor (Homo sapiens) (UniProt P11473); experiment: qHTS assay for small molecule agonists of vitamin D receptor signaling (AID 588543; calls by dose curve;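 also: 0% = DMSO basal and 100% = reference agonist control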); conditions: HEK293T VDR-UAS-bla, beta-lactamase ratio, 16 h; series mostly up to 76.8 µM
Summary of the method: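 GeneBLAzer VDR-UAS-bla HEK293T cells in 2% charcoal-stripped FBS medium were dosed with compound titrations for 16 h at 37 °C; CCF4 β-lactamase readout (405 nm ex, 460/530 nm em). EC50 and efficacy from Hill fits, normalized to 50 nM calcitriol (100%) and DMSO (0%).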

[17] = target: Thyroid hormone receptor beta (Homo sapiens) (UniProt P10828); experiment: qHTS assay for small molecule agonists of thyroid hormone receptor beta signaling (AID 588545; calls by dose curve); conditions: TR-UAS-bla GripTite HEK 293, beta-lactamase ratio, agonist mode, 18 h; series mostly up to 76.7 µM
Summary of the method: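 In this cell-based screen, titrated compounds act on HEK 293 cells held in medium with 2% charcoal/dextran FBS, NEAA and pyruvate for 18 hrs at 37 C. Responses are expressed relative to T3 (10 nM) as 100% and basal DMSO as 0%.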

[18] = Cellular Toxicity (caspase-3) HepG2 (AID 654); conditions: HepG2 caspase-3 activation, luminescence, 0% = DMSO only, 100% = tamoxifen; series mostly up to 92.2 µM;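 also: cells exposed to compound for 16 hours before reading; 0% = DMSO alone and 100% = caspase signal from 100 µM tamoxifen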
Summary of the method: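 HepG2 cells (1500/well) were treated 16 h at 37 °C in complete medium, then caspase 3/7 activity was read by Caspase-Glo luminescence. Data were normalized to DMSO and 100 uM tamoxifen; AC50 came from Hill-equation fits of qHTS concentration-response.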

[19] = Cellular Toxicity (caspase-3) BJ (AID 658); conditions: BJ fibroblasts, luminescence, normalized: DMSO 0%, staurosporine 100%; series mostly up to 91.7 µM;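 also: 0% = DMSO basal and 100% = 10 µM staurosporine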
Summary of the method: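 Readout: Caspase-Glo 3/7 luminescence increase in BJ cells after 16 hr treatment at 37 °C. Staurosporine and tamoxifen served as positive controls; AC50 values came from Hill modelling of data normalized to DMSO and 10 uM staurosporine.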

[20] = MultiTox-Fluor Cytotoxicity Assay - LYMP1-002 - Dead Cells (AID 960); conditions: LYMP1-002 lymphoblastoid cells, dead-cell protease fluorescence; series mostly up to 46.1 µM; also: nearly all actives have a fitted effect of over 60% in size; also: potency is read from the fitted curve at half-maximal effect
Summary of the method: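 Human lymphoblastoid LYMP1-002 cells, 2500/well, treated 16 h at 37 C; dead-cell protease cleavage of bis-AAF-R110 read by fluorescence (485/520); normalized to DMSO and 15 uM tetraoctylammonium bromide; AC50 from Hill fit.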

Cytochrome P450 3A4 (Homo sapiens), sequence (P08684 whole entry, looked up): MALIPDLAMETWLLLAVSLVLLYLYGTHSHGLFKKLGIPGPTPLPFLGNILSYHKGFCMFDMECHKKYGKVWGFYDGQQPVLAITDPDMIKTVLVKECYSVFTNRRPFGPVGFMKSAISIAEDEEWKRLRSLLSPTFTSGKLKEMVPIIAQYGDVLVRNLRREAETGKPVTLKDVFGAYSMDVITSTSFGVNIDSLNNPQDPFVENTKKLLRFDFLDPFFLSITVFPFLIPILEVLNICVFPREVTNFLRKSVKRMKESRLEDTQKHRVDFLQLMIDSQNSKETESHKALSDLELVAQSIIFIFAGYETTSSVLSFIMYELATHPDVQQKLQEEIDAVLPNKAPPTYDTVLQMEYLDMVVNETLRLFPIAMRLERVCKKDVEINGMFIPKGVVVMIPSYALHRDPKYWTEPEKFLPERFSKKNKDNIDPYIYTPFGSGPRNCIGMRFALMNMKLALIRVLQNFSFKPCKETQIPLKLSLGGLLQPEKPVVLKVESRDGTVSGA
Thyroid hormone receptor beta (Homo sapiens), sequence (P10828 whole entry, looked up): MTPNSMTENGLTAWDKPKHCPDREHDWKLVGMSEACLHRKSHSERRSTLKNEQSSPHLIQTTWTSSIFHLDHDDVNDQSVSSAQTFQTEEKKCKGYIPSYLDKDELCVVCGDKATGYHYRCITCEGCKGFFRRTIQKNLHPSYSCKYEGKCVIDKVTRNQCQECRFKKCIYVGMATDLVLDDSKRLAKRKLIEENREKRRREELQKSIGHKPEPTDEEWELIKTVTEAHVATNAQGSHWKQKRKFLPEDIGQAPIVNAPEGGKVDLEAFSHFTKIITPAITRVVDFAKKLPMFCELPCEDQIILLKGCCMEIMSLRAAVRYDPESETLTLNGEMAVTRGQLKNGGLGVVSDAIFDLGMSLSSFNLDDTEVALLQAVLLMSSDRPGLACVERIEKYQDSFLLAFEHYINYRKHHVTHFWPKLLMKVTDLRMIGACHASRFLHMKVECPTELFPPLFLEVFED
Vitamin D3 receptor (Homo sapiens), sequence (P11473 whole entry, looked up): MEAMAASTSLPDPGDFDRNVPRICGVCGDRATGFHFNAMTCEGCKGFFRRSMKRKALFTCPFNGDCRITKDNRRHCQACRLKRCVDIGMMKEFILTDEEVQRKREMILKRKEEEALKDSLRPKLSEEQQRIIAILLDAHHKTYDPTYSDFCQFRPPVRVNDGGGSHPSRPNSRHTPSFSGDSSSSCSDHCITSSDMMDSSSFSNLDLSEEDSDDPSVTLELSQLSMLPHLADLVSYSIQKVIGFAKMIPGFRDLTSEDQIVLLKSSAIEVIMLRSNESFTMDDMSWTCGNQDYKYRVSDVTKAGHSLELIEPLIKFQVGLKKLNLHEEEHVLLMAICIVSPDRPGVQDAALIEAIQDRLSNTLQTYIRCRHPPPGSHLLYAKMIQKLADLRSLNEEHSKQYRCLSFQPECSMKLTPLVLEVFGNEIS

Cc1cc(-c2cc(C)c(N)c(C)c2)cc(C)c1N
active: Potency [7] 25.1 µM
inactive: Potency [1] > 92 µM | Potency [2] > 92 µM | Potency [3] | caspase-3 activation [4] 1.01% | outcome [5] | Potency [6] | outcome [8] | outcome [9] | Potency [10] | Potency [11] | Potency [12] | Potency [13] | Potency [14] | Potency [15] | outcome [16] | Potency [17]

O=[N+]([O-])c1ccccc1CCl
inactive: Potency [1] > 92 µM | Potency [2] > 92 µM | Potency [3] | outcome [18] | caspase-3 activation [4] -0.153% | outcome [5] | outcome [19] | Potency [6] | Potency [7] | outcome [8] | outcome [9] | Potency [20] | Potency [14] | Potency [15] | outcome [16] | Potency [17]

c1ccc2c(c1)CCNC2
inactive: Potency [1] > 92 µM | Potency [2] > 92 µM | outcome [18] | caspase-3 activation [4] 0.933% | outcome [5] | outcome [19] | Potency [6] | Potency [7] | outcome [8] | Potency [20] | Potency [10] | Potency [11] | Potency [12] | Potency [13] | Potency [14] | Potency [15] | outcome [16]

Oc1cc(Cl)c(Cl)c(Cl)c1Cl
active: Potency [2] 53.3 µM | Potency [3] 31.6 µM | caspase-3 activation [4] 80.5%
inactive: outcome [5] | outcome [19] | outcome [8] | outcome [9] | Potency [15] | Potency [17]

Nc1c(Cl)cc([N+](=O)[O-])cc1Cl
inactive: Potency [1] > 92 µM | Potency [2] > 92 µM | outcome [18] | outcome [5] | outcome [19] | Potency [6] | Potency [7] | outcome [8] | Potency [20] | Potency [10] | Potency [11] | Potency [12] | Potency [13] | Potency [15] | outcome [16] | Potency [17]

Cc1ccc(N)cc1Cl
inactive: Potency [1] > 92 µM | Potency [2] > 92 µM | Potency [3] | outcome [18] | caspase-3 activation [4] 1.16% | outcome [5] | outcome [19] | Potency [6] | outcome [9] | Potency [20] | Potency [10] | Potency [11] | Potency [12] | Potency [13] | Potency [14] | outcome [16] | Potency [17]

CN=C=O
inactive: Potency [1] > 92 µM | Potency [2] > 92 µM | Potency [3] | caspase-3 activation [4] -0.0583% | outcome [19] | Potency [6] | Potency [7] | outcome [8] | outcome [9] | Potency [20] | Potency [12] | Potency [13] | Potency [15] | Potency [17]

NC1CCC(CC2CCC(N)CC2)CC1 (centres undefined)
inactive: Potency [2] > 92 µM | Potency [3] | caspase-3 activation [4] 0.418% | Potency [6] | Potency [7] | outcome [8] | outcome [9] | Potency [10] | Potency [11] | Potency [12] | Potency [13] | Potency [14] | Potency [15] | Potency [17]
active: Potency [20] 3.98 µM

Cl/C=C/CCl
inactive: Potency [1] > 92 µM | Potency [2] > 92 µM | Potency [3] | outcome [18] | caspase-3 activation [4] 1.51% | outcome [5] | Potency [6] | outcome [9] | Potency [20] | Potency [11] | Potency [12] | Potency [13] | Potency [14] | Potency [15] | outcome [16] | Potency [17]

O=C(O)C(Cl)(Cl)Br
inactive: Potency [1] > 92 µM | Potency [2] > 92 µM | Potency [3] | outcome [18] | caspase-3 activation [4] 1.43% | outcome [5] | outcome [19] | Potency [6] | Potency [7] | outcome [8] | outcome [9] | Potency [20] | Potency [10] | Potency [11] | Potency [12] | Potency [13] | Potency [14] | Potency [15] | outcome [16] | Potency [17]

CNC(=O)O/N=C/C(C)(C)S(C)=O (centres undefined)
inactive: Potency [1] > 92 µM | Potency [2] > 92 µM | outcome [18] | caspase-3 activation [4] 0.627% | outcome [19] | Potency [6] | Potency [7] | outcome [8] | outcome [9] | Potency [20] | Potency [10] | Potency [11] | Potency [12] | Potency [13] | Potency [14] | outcome [16]

O=C(O)c1cc(Cl)ccc1Cl
inactive: Potency [1] > 92 µM | Potency [2] > 92 µM | Potency [3] | outcome [18] | caspase-3 activation [4] 0.232% | outcome [5] | outcome [19] | Potency [7] | outcome [9] | Potency [20] | Potency [10] | Potency [11] | Potency [12] | Potency [13] | Potency [15] | outcome [16] | Potency [17]

CC(C)(Cl)Cl
inactive: Potency [1] > 92 µM | Potency [2] > 92 µM | Potency [3] | outcome [19] | Potency [6] | Potency [7] | outcome [8] | Potency [20] | Potency [10] | Potency [11] | Potency [12] | Potency [13] | Potency [14] | Potency [15] | outcome [16] | Potency [17]

CCCCOC(=O)c1ccccc1N
inactive: Potency [1] > 92 µM | Potency [2] > 92 µM | Potency [3] | outcome [18] | caspase-3 activation [4] 1.19% | outcome [5] | outcome [19] | Potency [6] | Potency [7] | outcome [8] | outcome [9] | Potency [20] | Potency [10] | Potency [11] | Potency [12] | Potency [13] | Potency [14] | outcome [16]
